Shown are actives, neighbours in structure and some others; about 6.1% of the full set was active somewhere.
Hsp90 Hop PPI: changes Hsp90-Hop TPR2A binding signal, up or down; AlphaScreen TPR2A-His6 binding biotin-Hsp90 C-terminal peptide; Potency, µM (doses to about 57 µM), for inactives: at the highest dose activity change, negative = inhibition; 0.44% of 71,000 active; active = well fitted curve in either direction with a large enough effect; inconclusive = small, poorly fitted or top-dose-only effect, or another doubt
Tau fil binding: binders of human tau filaments. Potency, µM (highest dose often 57.1 µM), for the others: at the highest dose activity change, negative = inhibition. recombinant tau filaments, thioflavin S fluorescence, 15 h; filaments grown with octadecylsulfate alongside compound. 2% of 71,000 active. AID 596;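 note: actives lower thioflavin S fluorescence by blocking filaments or displacing dye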
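Thioflavine S fluorescence (ex 450, em 510 nm) reports filaments formed from 1 uM human tau plus 30 uM ODS over 15 h at 37 C (10 mM HEPES pH 7.4, 100 mM NaCl, 5 mM DTT); compounds displacing dye or blocking filaments lower signal.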
ALOX15 inhib: inhibitors of human 15-lipoxygenase (ALOX15); P16050; purified 15hLO-1, xylenol orange hydroperoxide absorbance; Potency, µM (top dose mostly 57.1 µM), for the others: at the highest dose activity change, negative = inhibition, usual class: inhibitors; 1.4% of 74,000 active; AID 887; note: nearly all actives have a fitted effect of over 55% in size
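Purified human 15hLO-1 (40 nM) in 25 mM Hepes pH 7.5, 0.01% Triton X-100, preincubated 15 min RT with compound, then 50 uM arachidonic acid for 6 min. Hydroperoxide read by ferrous/xylenol orange, 30 min; 573/405 nm absorbance ratio gave progress.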
FLuc inh: blocks Photinus pyralis firefly luciferase activity | AID 411 | purified firefly luciferase, luminescence, 8 min | Potency, µM (doses to about 57.1 µM), without a hit: top-dose activity change, negative = inhibition, most hits filed as inhibitors | 2.2% of 72,000 active; note: nearly all actives have a fitted effect of over 40% in size
Target sequence (P08659 whole entry, looked up): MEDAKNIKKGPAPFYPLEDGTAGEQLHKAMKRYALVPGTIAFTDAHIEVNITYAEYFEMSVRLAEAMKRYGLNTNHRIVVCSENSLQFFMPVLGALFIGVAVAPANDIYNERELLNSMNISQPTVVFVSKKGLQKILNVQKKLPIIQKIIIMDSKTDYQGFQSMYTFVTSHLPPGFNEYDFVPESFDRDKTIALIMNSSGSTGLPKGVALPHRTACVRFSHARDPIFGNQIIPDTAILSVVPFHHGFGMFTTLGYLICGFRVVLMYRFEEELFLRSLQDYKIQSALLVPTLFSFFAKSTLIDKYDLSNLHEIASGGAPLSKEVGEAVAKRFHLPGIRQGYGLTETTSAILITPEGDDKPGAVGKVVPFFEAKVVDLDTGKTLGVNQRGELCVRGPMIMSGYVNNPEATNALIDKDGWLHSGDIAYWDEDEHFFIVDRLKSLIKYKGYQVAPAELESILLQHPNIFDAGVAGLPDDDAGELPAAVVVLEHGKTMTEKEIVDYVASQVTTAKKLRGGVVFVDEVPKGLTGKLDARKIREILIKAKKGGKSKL
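Firefly luciferase (PKLight detection mix) with 10 uM ATP in pH 7.2 imidazole buffer (KCl, MgCl2, Tween 20, BSA). Compounds tested across a concentration series (qHTS). Luminescence read after 8 min at ambient temperature.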
ERK AVP block: blocks ERK signaling stimulated by vasopressin | 0.99% of 72,000 active | HEK293-V1b, vasopressin-stimulated pERK AlphaScreen | Potency, µM (highest dose often 57.5 µM), inactives show at the highest dose activity, negative = inhibition, hits mostly inhibitors | AID 995; note: nearly all actives have a fitted effect of over 55% in size
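qHTS, compounds titrated on V1b-expressing HEK293 cells. Preincubation 30 min at 37C, vasopressin 25 nM for 5 min, lysis 10 min, bead incubation 5 hr at room temperature.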
PK Bst: alters activity of Bacillus stearothermophilus pyruvate kinase | purified pyruvate kinase, luminescence ATP production; ribose 5-phosphate activator present at AC10 | Potency, µM | 1.2% of 51,000 active | AID 361; in the data active = potency below about 11 µM; inconclusive = mostly about 12 µM to 25 µM;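 the screen sought inhibitors and activators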;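 note: scaled between full activation by ribose 5 phosphate and full inhibition by luteolin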
The depositor's hits bear a star; i = inactive; ? = inconclusive; / = no result given; [ ] = dose if it differs, or a comment. Unless noted, calls come from the whole dose curve; as a rule, active = well fitted curve in the direction sought with a large enough effect; inconclusive = small, poorly fitted or top-dose-only effect, or another doubt; inactive = no such curve, though single readings can be large; an effect the other way counts as inactive or inconclusive. Unless noted, % is set by controls: 0 for no effect and ±100 for the full control effect; potency is the fitted concentration of half-maximal effect.

SMILES	Hsp90 Hop PPI	Tau fil binding	ALOX15 inhib	FLuc inh	ERK AVP block	PK Bst
CCNc1ncc2nc(-c3ccccc3)c(=O)n(CCOC)c2n1	16.0%	49.6%	-2.4%	0.2%[11.4 µM]	7.4%	/
CO/N=C\[C@@H](NS(=O)(=O)c1ccc(C)cc1)[C@H](C)/C=C\CC(=O)OC	/	/	-13.6%[11.4 µM]	-0.2%[11.4 µM]	4.6%[11.5 µM]	/
COc1ccc(-n2c(C)cc(C(=O)Cn3nnc4ccccc4c3=O)c2C)cc1	-11.7%	-12.2%	-11.4%	-27.0%	10.7%	>57
O=C(c1cnccn1)N1CCC2(CCCN(C(c3ccccc3)c3ccccc3)C2)CC1	-15.3%	-1.4%	-0.9%	0.0%[11.4 µM]	39.8µM*	/
N[C@@H](Cc1cccnn1)C(=O)O	-1.8%[11 µM]	4.0%[11.4 µM]	0.5%[11.4 µM]	0.7%[11.4 µM]	-7.7%[11.5 µM]	/
COc1ccc2cc(C#N)c(NC(C)C)nc2c1	?	2.0%	-3.4%	-1.2%	17.4%	/
CCOC(=O)c1cc(-c2ccccc2)sc1N	-16.2%	25.1µM*	?	-10.4%	-11.5%	i
COc1ccc(N2CSC3=C(C#N)C(c4ccc(OC)c(OC)c4)CC(=O)N3C2)c(OC)c1 (stereo not given)	-18.9%	20µM*	3.98µM*	-26.8%	?	/
COC(=O)c1nn(-c2ccc(-c3ccccc3)cc2)cc1O	0.0%	99.4%	?	3.16µM*	?	/
Cc1cccc(OCC(=O)Nc2cccc(O)c2)c1	0.3%	-9.1%	-2.1%	-10.5%	?	/
Cc1cc(C(=O)CSc2nc3ccccc3[nH]2)c(C)n1C	-8.2%	4.5%	-7.1%	15.8µM*	?	/
Cc1c(C)n(CC(O)CN2CCCCCC2)c2ccccc12 (stereo not given)	-5.0%	12.6µM*	?	0.9%	-14.1%	/
CCc1ccccc1N1CCN(S(=O)(=O)c2ccc(F)c(C)c2)CC1	?	-22.0%	-8.8%	0.0%	21.3%	/
COc1ccccc1-c1ccc2ncnc(NC3CCNCC3)c2c1	-1.4%	-21.1%	18.1%	1.6%[2.29 µM]	2.6%	/
CC(C)(C)Cn1nc(-c2ccc(Cl)cc2)c2c(N)ncnc21	-0.3%	-22.6%	8.0%[25.6 µM]	-0.8%	15.8µM*	/
CCOC(=O)c1cnc(SCC(=O)c2ccccc2)nc1N	-2.4%	98.1%	-4.8%	3.98µM*	-1.5%	/
CCOC(=O)c1cnc(SCC(=O)c2ccc3c(c2)OCCO3)nc1N	6.5%	8.4%	?	3.7%	19.2%	>57
CCOC(=O)C1CCN(c2c(N3CCCCCC3)c(=O)c2=O)CC1	-1.1%	-9.7%	-0.1%	-1.0%	-20.1%	/
Cc1ccc(CNC(=O)Nc2ccccc2)cc1	2.7%	1.6%	-0.5%	12.6µM*	-1.3%	/
CC(C)C[C@@H](CC(=O)N[C@@H](CCCN)CC(=O)N[C@@H]1CCCC[C@H]1C(=O)N[C@H](CC(=O)N[C@@H](CCC(=O)O)CC(=O)O)Cc1c[nH]c2ccccc12)NC(=O)[C@@H]1CCCC[C@H]1N	-16.4%	-2.8%	/	/	/	/
O=[N+]([O-])c1cc(Cc2cc([N+](=O)[O-])c3cccnc3c2O)c(O)c2ncccc12	1.58µM*	-28.4%[11.4 µM]	-0.1%[11.4 µM]	-0.1%[11.4 µM]	7.6%[11.5 µM]	/
Clc1ccccc1-c1nccc(-n2ccnc2)n1	-3.3%	12.4%	?	-1.1%[2.29 µM]	?	/
O=C(CCc1nc(-c2cccs2)no1)Nc1cnc2ccccc2c1	?	4.5%	-7.6%	-1.0%	27.6%	>57
CC1(C)OCC(CSC2=C(SCC3COC(C)(C)O3)C(=O)c3ncccc3C2=O)O1 (stereo not given)	15.8µM*	15.8µM*	?	/	15.8µM*	/
CCOC(=O)C1CCN(Cc2ccccc2C(F)(F)F)CC1	0.1%	-7.6%	-5.5%	4.8%	15.0%	>57

Source: PubChem (National Center for Advancing Translational Sciences (NCATS))
